The results in this text go back to PubChem BioAssay (EPA / NIEHS).

Structures are written as SMILES. Active and inactive are the calls of the source. How the source made its calls: active means hit-call score of the fitted dose curve at least 0.9, where 1 is the maximum; inactive means score below 0.9.

Read-out in this assay: Monokine induced gamma interferon (MIG), CXCL9 (gene 4283)
Put plainly: BSK_BE3C_MIG: BioMAP Diversity Plus: BE3C Assay for Monokine induced gamma interferon (MIG) Biomarker Activity (AID 2283035). The settings on record: primary human bronchial epithelial cells; actives raise or lower the signal. The method, then: BSK_BE3C is a cell-based, multiplexed-readout assay that uses bronchial epithelial cell, a human lung primary cell, with measurements taken at 24 hours after chemical dosing in a 96-well plate.BSK_BE3C_MIG is an assay component measured in the BSK_BE3C assay. It measures MIG antibody related to regulation of gene expression using ELISA technology.Data from the assay component BSK_BE3C_MIG was analyzed into 1 assay endpoint. This assay endpoint, BSK_BE3C_MIG, was analyzed with bidirectional fitting relative to DMSO as the negative control and baseline of activity. Using a type of binding reporter, gain or loss-of-signal activity can be used to understand changes in the signaling as they relate to the gene CXCL9. Furthermore, this assay endpoint can be referred to as a primary readout, because this assay has produced multiple assay endpoints where this one serves a signaling function. To generalize the intended target to other relatable targets, this assay endpoint is annotated to the cytokine intended target family, where the subfamily is chemotactic factor.
The levels of cell surface (or secreted, indicated by the prefix "s") biomarker endpoints were measured by ELISA. Overt cytotoxicity to cells in confluent adherent cultures (all systems other than the BT system) was assessed by measuring total protein levels using sulforhodamine B (SRB) staining in parallel cultures at the time of biomarker measurements, indicated as SRB endpoints. For proliferation assays for adherent cell types, individual cell types are cultured at sub-confluence and relative cell numbers quantified by SRB staining at time points optimized for each system (48 h: 3C and CASM3C systems; 72 h: BT and HDF3CGF systems; 96 h: SAg system). SRB was performed by staining cells with 0.1% SRB after fixation with 10% TCA and reading wells at 560 nm.Viability and proliferation of PBMC (T cells) was quantified by Alamar Blue reduction for the SAg and BT systems. For PBMC viability (referred to as PBMC Cytotoxicity within the assay endpoint names), cells were plated (75,000/well in a 96-well plate) and then chemical samples added for 1 h before addition of activators, SEB and TSST-1 (20 ng/mL final concentration each). Cells were incubated for 90 h. Then, Alamar Blue (20 uL/well) (Invitrogen, Cat DAL1100) was added for 6 h, and the plates were read with a fluorescence microplate reader at 546/580 nm (excitation/emission). For PBMC proliferation, cells were plated and activated as above but incubated for only 16 h prior to addition of Alamar Blue. Plates were read after 6 h.
As for `CCON=C(CC)C1=C(O)CC(c2c(C)cc(C)cc2C)CC1=O` (stereo not given), the result was inactive.
Still for that read-out and setting: the entry for `COC(=O)c1ccccc1C(=O)OC` is “inactive”; for `CCNc1nc(Cl)nc(NCC)n1` it is “inactive”; for `COC(=O)C=C(C)OP(=O)(OC)OC` it is “inactive”.
On the same count and under the same terms, the entry for `CCCC1COC(Cn2cncn2)(c2ccc(Cl)cc2Cl)O1` (stereo not given) is “inactive”; for `CNC(=S)S` it is “inactive”; for `O=C(Nc1ccccc1)Nc1ccnc(Cl)c1` it is “inactive”.
Consider `CN(C)C(=S)SSC(=S)N(C)C`, for which the half-maximal activity concentration (AC50) – broadly, the midpoint of the concentration-response curve, whichever way the signal moves – was 11.2 µM (active).
In the case of `CON(C)C(=O)Nc1ccc(Cl)c(Cl)c1`, the result was inactive.
For `CC(C)C1(C)N=C(c2nc3ccccc3cc2C(=O)O)NC1=O` (stereo not given), the result was inactive.
With `O=C(O)COc1nc(Cl)c(Cl)cc1Cl`, the result was inactive.
As for `COc1nc(C)nc(NC(=O)NS(=O)(=O)c2ccccc2CCC(F)(F)F)n1`, the outcome was inactive.
Turning to `CCCCNC(=O)n1c(NC(=O)OC)nc2ccccc21`, the result was inactive.
The same measure, in the same setting: the entry for `OC(c1ccc(Cl)cc1)(c1cncnc1)c1ccccc1Cl` (stereo not given) is “inactive”.
On to `N#Cc1nn(-c2c(Cl)cc(C(F)(F)F)cc2Cl)c(N)c1S(=O)C(F)(F)F` (stereo not given), for which the concentration at half-maximal activity (AC50) was 28.3 µM (active).
Turning to `Cc1c(F)c(F)c(COC(=O)C2C(/C=C(\Cl)C(F)(F)F)C2(C)C)c(F)c1F` (stereo not given), the result was inactive.
Same read-out and setting: then `C=CCC1=C(C)C(OC(=O)C2C(C=C(C)C)C2(C)C)CC1=O` (stereo not given), with “inactive”; and `CC(Oc1ccc(Cl)cc1Cl)C(=O)O` (stereo not given), with “inactive”; and `COP(=S)(OC)Oc1nc(Cl)c(Cl)cc1Cl`, with “inactive”.
With `C#CCOS(=O)OC1CCCCC1Oc1ccc(C(C)(C)C)cc1` (stereo not given), the AC50 was 25.5 µM (active).
As for `COc1nc(NC(C)C)nc(NC(C)C)n1`, the outcome was inactive.
On the same count and under the same terms, then `Cc1cc(Cl)ccc1OCC(=O)O`, with “inactive”; and `CCNc1nc(Cl)nc(NC(C)C)n1`, with “inactive”.
Still for that read-out and setting: then `CCOC(=O)CC(SP(=S)(OC)OC)C(=O)OCC` (stereo not given), with “inactive”; and `COC(=O)N(OC)c1ccccc1COc1ccn(-c2ccc(Cl)cc2)n1`, with “inactive”; and `CO/C=C(/C(=O)OC)c1ccccc1Oc1cc(Oc2ccccc2C#N)ncn1`, with “inactive”.
Regarding `Cc1ccc(-c2c(Cl)nc(C#N)n2S(=O)(=O)N(C)C)cc1`, the result was inactive.
The same measure, in the same setting: then `CCOP(=S)(OCC)SCn1c(=O)oc2cc(Cl)ccc21`, with “inactive”; and `CC1=C(C(=O)Nc2ccccc2)SCCO1`, with “inactive”.
Still for that read-out and setting: then `N#Cc1cc(Br)c(O)c(Br)c1`, with “inactive”.
Same read-out and setting: the entry for `CCOC(=O)C(Cl)Cc1cc(-n2nc(C)n(C(F)F)c2=O)c(F)cc1Cl` (stereo not given) is “inactive”; for `C=CC1(C)OC(=O)N(c2cc(Cl)cc(Cl)c2)C1=O` (stereo not given) it is “inactive”.
As for `COP(N)(=O)SC` (stereo not given), the outcome was inactive.
For `CCCCOC(=O)c1ccccc1C(=O)OCCCC`, the result was inactive.
Same read-out and setting: then `CNC(=O)ON=CC(C)(C)SC`, with “inactive”.
Take `CC1COC(Cn2cncn2)(c2ccc(Oc3ccc(Cl)cc3)cc2Cl)O1` (stereo not given): the AC50 was 29.3 µM (active).
Turning to `CS/C(C)=N/OC(=O)N(C)SN(C)C(=O)O/N=C(\C)SC`, the outcome was inactive.
In the case of `COc1ccc(C(c2ccc(OC)cc2)C(Cl)(Cl)Cl)cc1`, the outcome was inactive.
Same read-out and setting: the entry for `CCOc1cc(Oc2ccc(C(F)(F)F)cc2Cl)ccc1[N+](=O)[O-]` is “inactive”.
Still for that read-out and setting: then `CC(C)(C)c1ccc(CSc2cnn(C(C)(C)C)c(=O)c2Cl)cc1`, with “inactive”.
